Assay results taken from PubChem BioAssay.
Records with an inconclusive call do not appear. The source made the active and inactive calls.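 The calls were made as follows, unless noted: active = aptamer binding inhibition above 30%, about 3 SD of noise from non-fluorescent compounds; inactive = inhibition at or below 30%.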

Columns and labels:
[1] = rapamycin-like changes in RPL19A-GFP expression – cell-based, S. cerevisiae, multiplex flow cytometry, primary screen (AID 1862; in the data active = percent of DMSO control GFP below about 86%;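 also: lower values mimic rapamycin by blocking the RPL19A rise seen in DMSO cells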); conditions: S. cerevisiae RPL19A-GFP strain, flow cytometry fluorescence, 3 h; at 10 µM; stronger effect = lower value
[2] = TOR pathway GLN3 branch reporter MEP2-GFP changes – S. cerevisiae, multiplex flow cytometry, primary screen (AID 1867;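 active = GFP response, as percent of the DMSO control, above the screen-wide mean plus 3 SD, about 139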;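 also: median GFP channel fluorescence of barcode-gated MEP2-GFP cells measured by flow cytometry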); conditions: S. cerevisiae MEP2-GFP strain, 3 h, at 10 µM, stronger effect = higher value, 100% means same as DMSO wells
[3] = TOR pathway RTG branch CIT2 reporter changes – S. cerevisiae, GFP fusion, multiplex flow cytometry, primary screen (AID 1870;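 active = percent response above a set limit, the screen-wide mean plus 3 SD, cut at about 130% in these data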;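 also: barcoded CIT2-GFP strain pooled with four other GFP strains with rapamycin as positive control; median GFP fluorescence per well over plate mean of DMSO wells so 100% = DMSO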); conditions: S. cerevisiae CIT2-GFP expression, 3 h, at 10 µM, stronger effect = higher value
[4] = TOR pathway LAP4-GFP level changes – S. cerevisiae, multiplex flow cytometry, primary screen (AID 1873;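 active = GFP signal, as percent of the solvent control, above the screen mean plus 3 SD, about 149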); conditions: S. cerevisiae LAP4-GFP expression, 3 h, at 10 µM, stronger effect = higher value
[5] = yeast AGP1-GFP level changes, GLN3 branch – cell-based, multiplex flow cytometry, S. cerevisiae, primary screen (AID 1887;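 active = GFP signal above the screen-wide mean plus 3 SD, that is over about 124.5% of the solvent control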;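 also: AGP1-GFP fusion strain of S. cerevisiae within a five-strain barcoded multiplex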); conditions: 3 h, at 10 µM, stronger effect = higher value
[6] = reduced mouse 2C T cell binding to pMHC/ICAM-1 vesicles – MLPCN validation set, flow cytometry, LFA-1/ICAM-1 modulator project, pilot screen (AID 2523;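 active = response below a set limit, under 55% cells CD8-positive and vesicle-bound, and CD8 cells' 90th-percentile brightness under 279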;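 as to vesicle binding response: mean PE anti-B7-1 fluorescence of CD8+ cells relative to row control; 100% = QL9-loaded vesicles with DMSO vehicle in the same plate row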); conditions: 2C mouse CD8+ T cells, at 7 µM, stronger effect = lower value; double positive events: measured here: CD8+/vesicle+ event percentage
[7] = biological target: Integrin beta-1 (Homo sapiens) + Integrin alpha-4 (Homo sapiens) (UniProt P13612+P05556); test: alpha4beta1 integrin LIBS antibody binding reduction – U937 cells, HUTS-21 mAb, flow cytometry, validation set, VLA-4 allosteric modulator project, pilot screen (AID 2674;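 active = inhibition above 50%, about 3 SD of the validation set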;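 also: antibody binding induced by the VLA-4 ligand LDV present at three times its Kd; 0% = LDV ligand with antibody and no compound and 100% = antibody without LDV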); conditions: HUTS-21 LIBS mAb binding, at 6.7 µM, stronger effect = higher value, binding induced by LDV ligand
[8] = calorie-restriction mimetic ROS inhibitors, yeast – validation compound set, pilot screen (AID 2706;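 active = superoxide response below 65% of plate, a cut near 3 SD across the whole screen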;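 also: yeast exposed to compound for one week at 30 degrees C before staining; 100% = mean of all compound wells on the same plate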); conditions: S. cerevisiae aging, superoxide DHE fluorescence; at 10 µM; stronger effect = lower value
[9] = biological target: Beta-adrenergic receptor kinase 1 (Homo sapiens) (UniProt P25098); test: GRK2 binders displacing RNA aptamer, biochemical, validation, human GRK2, bead flow cytometry (AID 488806); conditions: bead-bound GRK2, FAM-aptamer displacement, at 10 µM, stronger effect = higher value
[10] = biological target: Beta-2 adrenergic receptor (Homo sapiens) (UniProt P07550); test: agonist-induced loss of surface beta2AR – cell-based, FAP fluorogen, flow cytometry, validation set, pilot screen (AID 504459;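 active = percent response above 42, roughly 3 SD of non-fluorescent test compounds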;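 also: agonist-driven loss of surface beta2AR via internalization measured by FAP dye flow cytometry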); conditions: Am2.2-beta2AR cells, at 10 µM, stronger effect = higher value
[11] = biological target: AP-2 complex subunit beta (Homo sapiens) (UniProt P63010); test: beta-arrestin/AP2 interaction blockers – biochemical, validation set, GST-AP2 beads, flow cytometry, pilot screen (AID 504541;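 active = inhibition above 54%, about 3 SD of non-fluorescent compounds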;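 also: AP2 carries R879A mutation and is captured from E. coli lysate; bead-bound FITC arrestin peptide fluorescence measuring arrestin peptide binding to AP2; 0% = DMSO wells and 100% = excess unlabeled arrestin peptide control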); conditions: FITC arrestin peptide, at 10 µM, stronger effect = higher value, AP2 beta2 appendage fragment, R879A mutant
[12] = cytosolic pH regulators acting via V-ATPase – S. cerevisiae, pHLuorin, HTS validation (AID 504600; in the data active = response above about 15%;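 also: plate controls were DMSO for no effect and reference compound for full effect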); conditions: V-ATPase proton transport, at 10 µM, stronger effect = higher value
[13] = tested on: anti-desmoglein-3 scFv antibody binding to human DSG3; test: blockers of pathogenic pemphigus antibody–desmoglein-3 binding – biochemical, validation compound set, bead-based, flow cytometry, pilot screen (AID 588368;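 active = binding below the plate cutoff, the plate median minus 3 SD, with a reading above zero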;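 also: signal is the median channel fluorescence of bead-bound GFP antibody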); conditions: Protein G beads, DSG3-Fc, scFv-GFP binding, at 10 µM, stronger effect = lower value
[14] = Nile Red efflux blockade in pump-expressing yeast – validation compound set, multiplex, phenotypic, pilot screen (AID 588506;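 active = efflux inhibition above 0.42, the validation set average plus 4 SD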;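 also: Nile Red retained in cells so higher fluorescence means more efflux inhibition; 0 = negative control wells and 1 = enniatin B 25 µM full block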); conditions: S. cerevisiae pump-expressing triplex, Nile Red efflux flow cytometry; at 10 µM; stronger effect = higher value; the pumps come from Candida albicans
[15] = biological target: ATP-binding cassette sub-family B member 6 (Homo sapiens) (UniProt Q9NP58); test: blockers of ABCB6-driven porphyrin uptake – K562-ABCB6 cells, flow cytometry, validation set, pilot screen (AID 588550;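 active = inhibition above the screen-wide mean plus 3 SD, about 51%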;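 also: 0% = DMSO wells and 100% = benzethonium chloride 70 µM positive control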); conditions: K562-ABCB6 porphyrin accumulation, 1 h, at 10 µM, stronger effect = higher value
[16] = AML differentiation inducers, ER-HoxA9 marrow cells – cell-based, GFP/MAC1 double positive, flow cytometry, validation set, primary screen (AID 588685;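 active = differentiation response of at least 50%, scaled between solvent and reference control, from cells with both markers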;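 also: compound exposure lasts four days before antibody staining and flow analysis; 0% = DMSO wells and 100% = 5 µM fulvestrant positive control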); conditions: stronger effect = higher value, normalized: vehicle 0, fulvestrant 100

Chain of Integrin beta-1 (Homo sapiens) + Integrin alpha-4 (Homo sapiens) (P05556 whole entry, looked up): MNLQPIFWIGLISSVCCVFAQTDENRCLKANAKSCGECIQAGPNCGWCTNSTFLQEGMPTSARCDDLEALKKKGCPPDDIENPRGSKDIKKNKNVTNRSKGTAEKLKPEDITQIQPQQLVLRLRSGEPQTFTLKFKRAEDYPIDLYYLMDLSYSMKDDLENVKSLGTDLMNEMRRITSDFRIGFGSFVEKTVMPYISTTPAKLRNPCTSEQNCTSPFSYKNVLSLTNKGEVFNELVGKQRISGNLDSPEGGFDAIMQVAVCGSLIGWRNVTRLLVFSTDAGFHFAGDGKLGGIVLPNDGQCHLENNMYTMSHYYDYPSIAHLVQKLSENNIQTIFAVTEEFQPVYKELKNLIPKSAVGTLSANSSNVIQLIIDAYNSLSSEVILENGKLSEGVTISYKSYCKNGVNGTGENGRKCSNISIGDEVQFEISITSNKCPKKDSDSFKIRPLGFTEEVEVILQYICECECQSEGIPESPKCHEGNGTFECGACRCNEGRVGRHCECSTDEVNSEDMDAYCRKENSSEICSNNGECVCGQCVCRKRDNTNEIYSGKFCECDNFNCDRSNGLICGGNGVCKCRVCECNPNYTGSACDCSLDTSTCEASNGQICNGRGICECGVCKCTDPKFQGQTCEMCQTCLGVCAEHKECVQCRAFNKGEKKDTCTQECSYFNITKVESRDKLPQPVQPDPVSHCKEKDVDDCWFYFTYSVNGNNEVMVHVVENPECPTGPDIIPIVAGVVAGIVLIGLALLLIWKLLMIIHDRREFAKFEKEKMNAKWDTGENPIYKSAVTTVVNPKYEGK
Chain of Integrin beta-1 (Homo sapiens) + Integrin alpha-4 (Homo sapiens) (P13612 whole entry, looked up): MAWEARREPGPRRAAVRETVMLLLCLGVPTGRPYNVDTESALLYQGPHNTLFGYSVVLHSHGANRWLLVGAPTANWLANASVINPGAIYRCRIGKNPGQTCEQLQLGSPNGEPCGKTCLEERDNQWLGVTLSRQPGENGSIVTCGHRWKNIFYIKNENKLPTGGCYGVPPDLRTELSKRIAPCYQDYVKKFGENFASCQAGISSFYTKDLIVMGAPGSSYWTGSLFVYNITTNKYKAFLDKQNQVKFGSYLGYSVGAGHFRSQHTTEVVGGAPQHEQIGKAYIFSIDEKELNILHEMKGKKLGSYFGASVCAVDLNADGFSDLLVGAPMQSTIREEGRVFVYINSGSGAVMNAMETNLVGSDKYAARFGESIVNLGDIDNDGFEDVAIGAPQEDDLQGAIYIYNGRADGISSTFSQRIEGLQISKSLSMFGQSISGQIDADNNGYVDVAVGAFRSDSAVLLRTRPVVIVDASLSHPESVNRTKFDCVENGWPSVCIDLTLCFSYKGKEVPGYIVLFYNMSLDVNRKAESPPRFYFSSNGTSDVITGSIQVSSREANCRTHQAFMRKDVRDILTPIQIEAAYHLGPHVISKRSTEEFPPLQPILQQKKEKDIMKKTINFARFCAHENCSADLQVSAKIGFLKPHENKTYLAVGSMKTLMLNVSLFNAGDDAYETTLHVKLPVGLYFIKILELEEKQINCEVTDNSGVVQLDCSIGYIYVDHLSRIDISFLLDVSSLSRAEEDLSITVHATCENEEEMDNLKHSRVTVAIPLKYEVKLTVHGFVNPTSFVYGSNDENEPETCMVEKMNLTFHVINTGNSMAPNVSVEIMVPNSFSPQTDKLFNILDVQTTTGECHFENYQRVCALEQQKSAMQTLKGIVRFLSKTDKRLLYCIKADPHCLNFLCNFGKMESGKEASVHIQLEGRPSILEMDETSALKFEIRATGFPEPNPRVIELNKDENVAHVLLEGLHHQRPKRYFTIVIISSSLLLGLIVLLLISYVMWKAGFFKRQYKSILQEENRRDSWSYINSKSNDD
Chain of AP-2 complex subunit beta (Homo sapiens) (P63010 whole entry, looked up, the tested form may be a part, one chain of several): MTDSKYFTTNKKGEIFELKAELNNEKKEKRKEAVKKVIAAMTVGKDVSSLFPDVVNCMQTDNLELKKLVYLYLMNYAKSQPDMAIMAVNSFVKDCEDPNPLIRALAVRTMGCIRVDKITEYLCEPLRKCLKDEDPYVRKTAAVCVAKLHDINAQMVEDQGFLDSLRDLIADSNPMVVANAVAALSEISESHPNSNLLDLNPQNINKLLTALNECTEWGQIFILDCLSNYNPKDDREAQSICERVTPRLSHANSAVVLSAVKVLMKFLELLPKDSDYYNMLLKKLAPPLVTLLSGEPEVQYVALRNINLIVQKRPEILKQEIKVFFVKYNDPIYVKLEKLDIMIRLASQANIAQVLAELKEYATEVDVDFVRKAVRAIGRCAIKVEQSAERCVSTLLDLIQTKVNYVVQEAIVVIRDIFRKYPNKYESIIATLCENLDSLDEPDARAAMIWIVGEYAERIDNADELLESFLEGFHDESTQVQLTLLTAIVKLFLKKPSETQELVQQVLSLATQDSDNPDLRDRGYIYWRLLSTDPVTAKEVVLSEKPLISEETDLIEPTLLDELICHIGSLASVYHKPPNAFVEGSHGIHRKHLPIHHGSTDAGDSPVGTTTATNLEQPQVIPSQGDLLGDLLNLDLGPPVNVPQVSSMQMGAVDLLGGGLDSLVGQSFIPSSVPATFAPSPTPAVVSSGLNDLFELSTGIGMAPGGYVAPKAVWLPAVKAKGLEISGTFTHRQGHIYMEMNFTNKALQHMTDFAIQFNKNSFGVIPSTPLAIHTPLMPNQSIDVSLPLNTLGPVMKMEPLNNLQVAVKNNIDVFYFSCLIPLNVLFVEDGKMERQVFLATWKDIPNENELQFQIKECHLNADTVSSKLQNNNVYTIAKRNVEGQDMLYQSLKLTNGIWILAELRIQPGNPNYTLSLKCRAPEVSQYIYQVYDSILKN
Chain of ATP-binding cassette sub-family B member 6 (Homo sapiens) (Q9NP58 whole entry, looked up): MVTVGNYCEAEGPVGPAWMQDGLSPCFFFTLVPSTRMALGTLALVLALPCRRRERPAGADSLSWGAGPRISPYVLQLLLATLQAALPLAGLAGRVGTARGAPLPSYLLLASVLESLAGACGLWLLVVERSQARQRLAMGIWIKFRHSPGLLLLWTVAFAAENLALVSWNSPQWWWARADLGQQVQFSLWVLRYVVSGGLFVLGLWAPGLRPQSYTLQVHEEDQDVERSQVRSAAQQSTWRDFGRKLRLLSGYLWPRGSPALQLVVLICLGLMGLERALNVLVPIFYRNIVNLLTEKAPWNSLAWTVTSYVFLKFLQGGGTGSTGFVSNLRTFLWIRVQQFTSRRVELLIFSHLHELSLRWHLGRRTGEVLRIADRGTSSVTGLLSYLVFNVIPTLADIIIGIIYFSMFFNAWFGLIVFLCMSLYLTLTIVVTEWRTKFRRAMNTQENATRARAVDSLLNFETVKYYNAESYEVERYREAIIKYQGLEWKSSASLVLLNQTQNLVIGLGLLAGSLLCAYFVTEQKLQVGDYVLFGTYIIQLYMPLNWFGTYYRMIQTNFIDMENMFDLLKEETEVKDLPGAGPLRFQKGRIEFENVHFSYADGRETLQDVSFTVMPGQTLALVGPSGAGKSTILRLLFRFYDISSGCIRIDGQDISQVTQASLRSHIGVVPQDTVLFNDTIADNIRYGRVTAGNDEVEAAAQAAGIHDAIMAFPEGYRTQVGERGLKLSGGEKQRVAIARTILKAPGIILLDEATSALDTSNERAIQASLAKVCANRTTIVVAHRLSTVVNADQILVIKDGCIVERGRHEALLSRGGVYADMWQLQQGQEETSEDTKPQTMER
Chain of Beta-2 adrenergic receptor (Homo sapiens) (P07550 whole entry, looked up): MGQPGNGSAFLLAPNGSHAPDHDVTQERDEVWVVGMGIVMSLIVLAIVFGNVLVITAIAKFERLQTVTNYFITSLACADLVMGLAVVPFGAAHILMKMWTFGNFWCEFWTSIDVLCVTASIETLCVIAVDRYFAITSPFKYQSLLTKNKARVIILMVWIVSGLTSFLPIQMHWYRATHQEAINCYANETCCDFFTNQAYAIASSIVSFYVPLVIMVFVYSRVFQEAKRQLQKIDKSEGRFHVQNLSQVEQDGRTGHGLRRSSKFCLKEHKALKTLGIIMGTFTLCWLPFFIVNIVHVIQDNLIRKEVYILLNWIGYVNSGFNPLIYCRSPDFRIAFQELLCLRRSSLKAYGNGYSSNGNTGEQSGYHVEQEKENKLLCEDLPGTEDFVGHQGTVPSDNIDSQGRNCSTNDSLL
Chain of Beta-adrenergic receptor kinase 1 (Homo sapiens) (P25098 whole entry, looked up): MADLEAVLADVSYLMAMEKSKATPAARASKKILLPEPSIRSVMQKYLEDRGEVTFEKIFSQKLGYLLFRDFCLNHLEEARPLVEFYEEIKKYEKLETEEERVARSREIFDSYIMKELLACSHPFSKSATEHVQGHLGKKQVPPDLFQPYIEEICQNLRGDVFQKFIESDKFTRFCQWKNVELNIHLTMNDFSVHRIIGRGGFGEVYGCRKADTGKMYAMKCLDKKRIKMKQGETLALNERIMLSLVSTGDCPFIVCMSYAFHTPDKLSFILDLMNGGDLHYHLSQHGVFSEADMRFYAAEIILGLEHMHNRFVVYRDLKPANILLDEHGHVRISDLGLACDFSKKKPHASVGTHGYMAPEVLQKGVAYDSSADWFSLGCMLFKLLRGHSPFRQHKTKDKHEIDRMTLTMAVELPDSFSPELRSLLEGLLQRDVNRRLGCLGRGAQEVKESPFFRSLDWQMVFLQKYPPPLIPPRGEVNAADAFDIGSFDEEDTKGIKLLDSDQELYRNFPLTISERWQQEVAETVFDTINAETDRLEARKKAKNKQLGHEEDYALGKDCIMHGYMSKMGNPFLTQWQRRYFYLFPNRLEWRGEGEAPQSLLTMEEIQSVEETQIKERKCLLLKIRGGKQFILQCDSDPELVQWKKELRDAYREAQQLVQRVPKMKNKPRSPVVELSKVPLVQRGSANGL

Cc1ccc2c(c1)C1(C(=O)N2)N2CCCC2C(C(=O)c2ccc3ccccc3c2)C12C(=O)Nc1ccccc12 (stereo not drawn)
inactive: percent of DMSO control GFP [1] 107% | GFP response vs DMSO [2] 93% | percent response of DMSO control [3] 115% | GFP response vs DMSO [4] 89.4% | GFP response, % of DMSO [5] 101% | vesicle binding response [6] 224% | inhibition [7] -8.75% | superoxide response (% of plate) [8] 94.8% | aptamer binding inhibition [9] 1% | response [10] 3.54% | inhibition [11] -0.28% | response [12] 2.26% | binding (% of control) [13] 97.2% | efflux inhibition (fraction of control) [14] 0.24 | inhibition [15] -11% | differentiation response [16] -0.73%
60.9%: double positive events [6]

CC12CCC(C(=O)NNc3ccccc3)(C(=O)C1=O)C2(C)C (stereo not drawn)
62%: double positive events [6]
inactive: percent of DMSO control GFP [1] 104% | GFP response vs DMSO [2] 97.4% | percent response of DMSO control [3] 102% | GFP response vs DMSO [4] 94.8% | GFP response, % of DMSO [5] 100% | vesicle binding response [6] 217% | inhibition [7] -30.5% | superoxide response (% of plate) [8] 105% | aptamer binding inhibition [9] 8% | response [10] -5.89% | inhibition [11] 19.1% | response [12] -0.25% | binding (% of control) [13] 101% | efflux inhibition (fraction of control) [14] -0.03 | inhibition [15] -14% | differentiation response [16] 15.2%

CCC(C)n1ncn(-c2ccc(N3CCN(c4ccc(OCC5COC(Cn6cncn6)(c6ccc(Cl)cc6Cl)O5)cc4)CC3)cc2)c1=O (stereo not drawn)
inactive: percent of DMSO control GFP [1] 115% | GFP response vs DMSO [2] 110% | percent response of DMSO control [3] 97.1% | GFP response vs DMSO [4] 133% | GFP response, % of DMSO [5] 102% | vesicle binding response [6] 22.8% | inhibition [7] 3.98% | aptamer binding inhibition [9] 4% | response [10] 8.75% | inhibition [11] -13.8% | response [12] 1.4% | binding (% of control) [13] 99.3% | inhibition [15] 7% | differentiation response [16] 6.49%
active: superoxide response (% of plate) [8] 53.9% | efflux inhibition (fraction of control) [14] 0.55
58.2%: double positive events [6]

COc1cc(C2NCCc3c2[nH]c2ccccc32)ccc1OC(C)C (stereo not drawn)
inactive: percent of DMSO control GFP [1] 105% | GFP response vs DMSO [2] 103% | percent response of DMSO control [3] 106% | GFP response vs DMSO [4] 90.4% | GFP response, % of DMSO [5] 104% | vesicle binding response [6] 85.7% | inhibition [7] 5.61% | superoxide response (% of plate) [8] 95.7% | aptamer binding inhibition [9] 0% | response [10] 9.28% | inhibition [11] 1.29% | response [12] 0.8% | binding (% of control) [13] 104% | efflux inhibition (fraction of control) [14] 0.08 | inhibition [15] 9% | differentiation response [16] -10.4%
58.1%: double positive events [6]

COc1cccc(CC2CC(=O)N(c3ccc4c(C)cc(=O)oc4c3)C2=O)c1 (stereo not drawn)
61%: double positive events [6]
inactive: percent of DMSO control GFP [1] 99.5% | GFP response vs DMSO [2] 106% | percent response of DMSO control [3] 87.2% | GFP response vs DMSO [4] 132% | GFP response, % of DMSO [5] 97.1% | vesicle binding response [6] 238% | inhibition [7] -0.43% | superoxide response (% of plate) [8] 93.9% | aptamer binding inhibition [9] 2% | response [10] 5.39% | inhibition [11] -2.24% | response [12] 8.95% | binding (% of control) [13] 98.9% | efflux inhibition (fraction of control) [14] -0.06 | inhibition [15] 4% | differentiation response [16] 39.2%

COc1ccc([C@H]2[C@H](C(=O)OC(C)(C)C)N3N=Cc4ccccc4C3C23C(=O)c2ccccc2C3=O)cc1OC (stereo partly drawn)
active: vesicle binding response [6] 39.2% | inhibition [11] 61.9%
inactive: percent of DMSO control GFP [1] 99.1% | GFP response vs DMSO [2] 106% | percent response of DMSO control [3] 97.7% | GFP response vs DMSO [4] 97.4% | GFP response, % of DMSO [5] 89.1% | inhibition [7] -45.5% | superoxide response (% of plate) [8] 103% | aptamer binding inhibition [9] -1% | response [10] 35.3% | response [12] -3.19% | binding (% of control) [13] 96.8% | efflux inhibition (fraction of control) [14] -0.06 | inhibition [15] -27% | differentiation response [16] -13.6%
49.9%: double positive events [6]

c1cc(-c2ccncc2)ccn1
58.3%: double positive events [6]
inactive: percent of DMSO control GFP [1] 99.7% | GFP response vs DMSO [2] 95.2% | percent response of DMSO control [3] 106% | GFP response vs DMSO [4] 108% | GFP response, % of DMSO [5] 105% | vesicle binding response [6] 239% | inhibition [7] 0.94% | superoxide response (% of plate) [8] 117% | aptamer binding inhibition [9] 4% | response [10] 8.34% | inhibition [11] 23.8% | response [12] -5.09% | binding (% of control) [13] 101% | efflux inhibition (fraction of control) [14] -0.28 | inhibition [15] 4%
active: differentiation response [16] 79.2%

COc1ccc2c(c1O)Cc1ccccc1C2=O
active: inhibition [15] 109%
inactive: percent of DMSO control GFP [1] 94.8% | GFP response vs DMSO [2] 139% | percent response of DMSO control [3] 110% | GFP response vs DMSO [4] 84.7% | GFP response, % of DMSO [5] 92.4% | vesicle binding response [6] 220% | inhibition [7] -13.9% | superoxide response (% of plate) [8] 117% | aptamer binding inhibition [9] 0% | response [10] 0.34% | inhibition [11] 46.1% | response [12] -2.94% | binding (% of control) [13] 104% | efflux inhibition (fraction of control) [14] -0.06 | differentiation response [16] -0.82%
56.5%: double positive events [6]

COc1ccc(C(=O)NCCC2=CCCCC2)cc1[N+](=O)[O-]
62.5%: double positive events [6]
active: efflux inhibition (fraction of control) [14] 1.08
inactive: percent of DMSO control GFP [1] 107% | GFP response vs DMSO [2] 104% | percent response of DMSO control [3] 106% | GFP response vs DMSO [4] 114% | GFP response, % of DMSO [5] 106% | vesicle binding response [6] 194% | inhibition [7] 12.3% | superoxide response (% of plate) [8] 99.5% | aptamer binding inhibition [9] 1% | response [10] -5.02% | inhibition [11] 15.5% | response [12] -2.15% | binding (% of control) [13] 97.5% | inhibition [15] 5% | differentiation response [16] -3.11%
